# According to PubChem BioAssay (NCI):
# About 79,000 compounds went through this panel and 15% of them were active in at least one assay; those are over-represented in the sample as a whole. A number with no mark means an inactive call. Active and inactive are the calls of the source. Cut-off read from the data, not from the text of the source: active = growth inhibition above about 70%; inactive = the rest.
# How the values were obtained:
# [1] = NCI Yeast Anticancer Drug Screen. Data for the rad50 strain (AID 155);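 note: 0% = growth of vehicle-only cultures of the same strain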; details: S. cerevisiae rad50 strain growth inhibition; at 50.0 µM; active compounds read high
# How it was run: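 A DNA repair-deficient yeast mutant serves as the test organism; compound-induced growth inhibition is calculated against vehicle-treated cells.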
# [2] = NCI Yeast Anticancer Drug Screen. Data for the mec2-1 strain (AID 157); details: S. cerevisiae mec2-1 strain, at 50.0 µM, active compounds read high
# How it was run: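 mec2-1 yeast strain, carrying an alteration in DNA damage repair or cell cycle control, was exposed to compounds; growth inhibition was measured relative to vehicle-treated controls.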
# [3] = NCI Yeast Anticancer Drug Screen. Data for the sgs1 mgt1 strain (AID 161);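 note: 0% = growth of cultures given vehicle only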; details: S. cerevisiae sgs1 mgt1 strain, at 50.0 µM, active compounds read high
# How it was run: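 Growth of a repair-deficient yeast mutant was monitored after compound treatment and expressed as inhibition relative to vehicle-treated cultures.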
# [4] = NCI Yeast Anticancer Drug Screen. Data for the cln2 rad14 strain (AID 165);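 note: 0% = growth equal to vehicle treated cultures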; details: S. cerevisiae cln2 rad14 strain, at 50.0 µM, active compounds read high
# How it was run: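 Yeast carrying cln2 and rad14 alterations (cell cycle control and DNA damage repair) were exposed to compounds. Growth inhibition was measured against vehicle-treated controls.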
# [5] = NCI Yeast Anticancer Drug Screen. Data for the bub3 strain (AID 167); details: S. cerevisiae bub3 mutant strain, at 50.0 µM, active compounds read high
# How it was run: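 Inhibition values come from growth of compound-treated mutant yeast normalised to vehicle-treated controls.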
# [6] = NCI Yeast Anticancer Drug Screen. Data for the mlh1 rad18 strain (AID 175); details: S. cerevisiae mlh1 rad18 strain growth inhibition; at 50.0 µM; active compounds read high
# How it was run: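 Growth inhibition of the yeast strain was measured after compound exposure and expressed relative to vehicle-treated controls. The strain carries defined defects in DNA damage repair.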
SMILES,growth inhibition [1],growth inhibition [2],growth inhibition [3],growth inhibition [4],growth inhibition [5],growth inhibition [6]
CN1C(=O)N(C)P1(Cl)(Cl)Cl,18.6%,-6.15%,3.15%,-36.6%,0.2%,-14.9%
O=C(O)CCCNSc1ccccc1[N+](=O)[O-],71.2% (active),44.5%,73% (active),48.9%,68.4%,72% (active)
O=C(O)C1C(C(=O)O)C2(Cl)C(Cl)=C(Cl)C1(Cl)C2(Cl)Cl.[Cd] (centres undefined),61.4%,13.9%,-0.2%,-14.7%,-6.75%,19.4%
CC([NH-])C(C)[NH-].CC([NH-])C(C)[NH-].CC([NH-])C(C)[NH-].[Cr+6] (centres undefined),9.9%,22.8%,10.7%,2%,1.9%,8.15%
